Artemis inh – blocks endonuclease activity of human Artemis. recombinant Artemis, quenched FAM hairpin cleavage fluorescence. 30,000 tested, 0.78% active. AID 686954. inhibition, % at 10 µM;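 active = at 10 µM dose, at least 30% inhibition, measured as corrected fluorescence normalized to stimulator and neutral control wells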
Numbers without * were called inactive. The sample as a whole holds a higher share of hits than the screen did.

What do the screens show for `COC(=O)C1=C(N)Oc2c(c(=O)oc3ccccc23)C1c1cccnc1` (centres undefined)?
Artemis inh: -7

What do the screens show for `CCn1nc(-c2cccs2)nc2c(=O)n(C)c(=O)nc1-2`?
Artemis inh: 71*

How did O=c1[nH]c(=O)n(Cc2ccccc2)c(O)c1C=Nc1ccc(CN2CCOCC2)cc1 do in these assays?
Artemis inh: -3

How did CCCCCCn1c(O)c(C=NC2CCN(Cc3ccccc3)CC2)c(=O)[nH]c1=O do in these assays?
Artemis inh: 1

How did CCOC(=O)/C(CCCN(CC)CC)=N\O do in these assays?
Artemis inh: -4
